The list is not random: actives were taken first. Their share in the collection is about 1.3%.
S1P3 antagonist = S1P3 receptor antagonists, primary screen, cell-based; 0.27% of 170,000 active; CHO S1P3 NFAT-BLA reporter, FRET fluorescence, antagonist mode; Sphingosine 1-phosphate receptor 3 (Homo sapiens), Q99500; inhibition, % at 4.98 µM;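 active means inhibition above the plate cutoff, the mean inhibition of test wells on that plate plus 3 SD, cut at about 28% in these data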;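 further: cells challenged with S1P at its EC80 of 0.8 µM; blue over green emission ratio from cleaved BLA substrate after 4 h stimulation; 0% = S1P-stimulated wells and 100% = unstimulated DMSO-only wells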
PERK inhibitor = block of dimerizer-induced PERK translation repression, primary screen, PERK inhibitor project, CHO PERK-DD cells, SEAP luminescence, HTS | Eukaryotic translation initiation factor 2-alpha kinase 3 (Homo sapiens), Q9NZJ5 | CHO PERK-DD fusion, SEAP luminescence translation reporter | inhibition, % at 5.6 µM | 0.17% of 220,000 active;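 active means inhibition above the mean inhibition of all tested compounds plus 3 SD, set separately per screening campaign, cut at about 2.9% in these data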;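 further: PERK kinase domain activated by AP20187 dimerizer at 100 nM; 0% = DMSO with dimerizer and 100% = rapamycin at 8.4 µM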
S1P4 antag = S1P4 receptor antagonists, primary screen, cell-based. Sphingosine 1-phosphate receptor 4 (Homo sapiens), O95977. 0.26% of 220,000 active. AID 1510, 2009. inhibition, % at 4.98 µM. S1P4-expressing cells, antagonist mode, reporter read-out; in the data active means inhibition above about 29%;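 further: 0% = wells stimulated with agonist and 100% = vehicle wells without agonist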
Target sequence (O95977 whole entry, looked up): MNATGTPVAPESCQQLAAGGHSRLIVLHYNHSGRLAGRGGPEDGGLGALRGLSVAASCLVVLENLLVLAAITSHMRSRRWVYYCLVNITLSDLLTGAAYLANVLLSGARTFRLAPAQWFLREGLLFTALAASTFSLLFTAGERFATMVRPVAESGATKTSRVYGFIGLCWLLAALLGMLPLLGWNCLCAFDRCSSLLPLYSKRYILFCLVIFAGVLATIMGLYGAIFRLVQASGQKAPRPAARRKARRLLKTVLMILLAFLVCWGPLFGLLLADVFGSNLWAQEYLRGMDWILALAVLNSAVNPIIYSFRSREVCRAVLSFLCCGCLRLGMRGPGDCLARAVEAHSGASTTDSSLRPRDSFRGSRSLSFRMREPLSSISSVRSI
Calpain2 inh = inhibitors of pig calpain II, primary screen, biochemical, fluorogenic peptide substrate, 1536-well; purified calpain II, 30 min; 0.37% of 220,000 active; AID 1236, 2008; inhibition, % at 16 µM;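 active means inhibition above about 50%, limit read from the data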
S1P4 agonist = S1P4 receptor agonists, primary screen, cell-based. S1P4-expressing cell line, agonist reporter assay. activation, % at 4.98 µM. 0.35% of 220,000 active; in the data active means activation above about 11%;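 further: 0% = DMSO vehicle and 100% = reference agonist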
Numbers without * were called inactive; i = inactive; x = not tested or not shown.

SMILES	S1P3 antagonist	PERK inhibitor	S1P4 antag	Calpain2 inh	S1P4 agonist
Cc1ccc(-n2c(C)nnc2SCC(=O)NNC(=O)c2ccco2)cc1	-3	0	-13	16	3
Cc1ccc(NC(=O)CCSc2nnc(C)s2)cc1	x	2.9*	-7	-8	3
CCOC(=O)N1CCC2(CC1)C(C#N)=C(N)Oc1n[nH]c(CSc3ccc(C)cc3)c12	-17	0	-11	91*	3
COc1ccc(-c2cc(C(=O)NCc3cn(C)nc3C)c3ccccc3n2)cc1OC	-3	-1	0	52*	2
COc1ccc(CN2CCC(CO)(Cc3ccccc3C(F)(F)F)CC2)c(F)c1	-12	0	9	17	1
Cc1nc(SCc2c(F)cccc2Cl)n[nH]1	-20	-1	2	5	2
Cc1ccc(NC(=O)Cn2cccc2)cc1Cl	18	2.9*	-3	-7	1
CN(C)CCOC(=O)c1ccc2c(c1)S(=O)(=O)c1ccccc1C2=O	-16	1	19	9	0
Cc1ccc2c(c1)nnn2C1CCN(S(=O)(=O)c2ccc(C(=O)N3CC(C)CC(C)C3)cc2)CC1 (stereo not drawn)	-16	0	-8	51*	-1
CCCCOc1ccc(CONS(=O)(=O)c2ccc(NC(C)=O)cc2)cc1Cl	-5	-1	-3	50*	-3
Cc1ccc(NC2=CC(=O)C(=O)c3ccccc32)cc1	x	0	-22	22	1
CCOC(=O)N1CCN(C(=O)c2cc(-c3ccc(OCC)cc3)nc3ccccc23)CC1	12	-2	-6	i	0
Cc1nc([N+](=O)[O-])cn1CCC#N	-7	3.6*	-7	-3	3
Cc1nc2nc(-c3ccccc3)cc(=O)n2[nH]1	-31	3.0*	8	-47	0
O=C(COC(=O)c1cccc(C(F)(F)F)c1)NCc1ccc(Cl)cc1	1	1	13	7	4
Cn1cc(NC(=O)Nc2ccc(C(F)(F)F)cc2)c(C(F)(F)F)n1	5	3.9*	0	20	1
COc1cccc(C(=O)N2c3ccccc3Sc3ccccc32)c1	3	0	-16	52*	0
COc1cc(/C=C2\S/C(=N/S(=O)(=O)Cc3ccccc3)NC2=O)c([N+](=O)[O-])cc1OC	1	1	-3	-48	-1
CC(=O)N1N=C(c2ccccc2OC(=O)/C=C/c2ccccc2)CC1c1ccccc1 (stereo not drawn)	-2	1	3	-60	0
Cc1ccccc1NS(=O)(=O)c1ccc(F)cc1	-13	1	-21	2	1
CCCC(c1nnnn1Cc1ccco1)N1CCN(c2cc(Cl)ccc2C)CC1 (stereo not drawn)	60*	-1	9	11	-1
CC(=O)Oc1ccc2c(c1)O/C(=C\c1ccncc1)C2=O	1	0	23	2	-1
CCOC(=O)C1=C(CN2CC(C)CC(C)C2)NC(=O)NC1c1ccc2c(c1)OCO2 (stereo not drawn)	-8	0	-5	16	1
COc1ccc(OCc2nc(-c3ccc(F)c(F)c3)cs2)cc1	-12	3.3*	8	2	0
Cc1ccc(-c2cc(C(=O)OC3CCOC3=O)c3ccccc3n2)c(C)c1 (stereo not drawn)	2	2.9*	-2	8	-1
SMILES	S1P3 antagonist	PERK inhibitor	S1P4 antag	Calpain2 inh	S1P4 agonist
Oc1ccc(C[C@@H]2CNC(=S)N2CCCCC2CCCCC2)cc1	-2	1	7	51*	0
CC1Cc2ccccc2N1C(=O)C1CCCN(S(=O)(=O)c2cccc3nsnc23)C1 (stereo not drawn)	17	-2	-17	55*	1
O=C(O)c1ccc(S(=O)(=O)c2ccc3c(c2)C(=O)N(CC2CCCO2)C3=O)cc1 (stereo not drawn)	-15	2	4	-45	-4
CC(C)CN(C)C(=O)CCc1nnc(Cc2cccc(C(F)(F)F)c2)o1	-6	0	-4	-22	2
O=c1cc(N2CCCC2)c2ccccc2o1	-7	0	-19	-32	-1
O=C(O)c1ccc(N2CCCCS2(=O)=O)cc1	-22	1	-17	-22	2
O=C1C=C(Nc2ccc(O)cc2)C(=O)c2ccccc21	-5	-1	6	58*	1
COc1ccc(C2CC(=O)c3cnn(-c4nc(C)cc(C)n4)c3C2)cc1 (stereo not drawn)	-8	0	-16	20	1
CCCCNC(=S)N/N=C/c1cc(C)ccc1C	-13	0	8	16	-2
CC(=O)Nc1nonc1-c1ccccc1	-9	3.2*	-6	-16	1
Cc1cc(C)n2nc(C(=O)NCc3ccco3)cc2n1	-12	1	-15	-75	1
O=C(/C=C/c1cccs1)N1CCOCC1	-3	1	-3	56*	1
O=C(CCN1C(=O)/C(=C/c2ccc3c(c2)OCO3)SC1=S)Nc1ccccc1	-18	0	5	58*	0
NC(=S)N/N=C/c1ccc(/C=N/NC(N)=S)cc1	6	3.5*	-12	-22	0
CCCNC(=O)c1nnsc1S(=O)(=O)c1ccc(Cl)cc1	-2	0	64*	20	-3
Nc1nc(-c2cccc(NS(=O)(=O)c3ccccc3)c2)cs1	53*	1	0	30	-4
Cc1ccc(NC(=O)NC(=O)N(C(C)C)S(=O)(=O)c2ccc(C)cc2)cc1	-15	1	-8	6	-1
O=C(CSc1nnnn1C1CCCCC1)Nc1ccccc1F	-12	-1	-15	-6	2
COc1ccc(CCCc2nnc(SCC(=O)Nc3ccc(C)c(C)c3)o2)cc1	x	0	-19	60*	1
N#Cc1ccccc1Oc1ccccc1C=O	-6	0	-32	21	1
CCCN1CCCc2ccccc21	x	1	3	1	-1
CCOc1ccc(S(=O)(=O)N2CCCCC2)c(C)c1C	-14	0	-8	57*	-1
Cc1ccc(C(=O)OCC(=O)Nc2c(Cl)cc(S(N)(=O)=O)cc2Cl)o1	-17	2	-7	-2	0
O=C(NC(Cc1c[nH]c2ccccc12)C(=O)O)c1ccc(F)cc1 (stereo not drawn)	-13	1	-15	-33	0
O=C(CN1CC[n+]2c(-c3cccs3)csc21)c1ccc(-c2ccccc2)cc1	-12	2	0	58*	0
CCCNC(=O)C(=O)N/N=C/c1cccs1	4	1	-6	9	2
C=CCOC(=O)c1[nH]c2c(c1C)C(=O)CC(c1cc(OC)c(OC)c(OC)c1)C2 (stereo not drawn)	0	-1	-6	1	1
CCc1ccc(NSc2ccccc2[N+](=O)[O-])cc1	x	3.2*	-2	26	-1
